Structures are written as SMILES. Active and inactive are the calls of the source. How the source made its calls: active means hit-call score of the fitted dose curve at least 0.9, where 1 is the maximum; inactive means score below 0.9.

Data on 40 molecules can be found in PubChem BioAssay (EPA / NIEHS).

This test is described as follows: ATG_RORE_CIS: Attagene CIS-FACTORIAL HepG2 Assay for human RAR-related Orphan Receptor Element (RORE) (AID 2282959). The note with it: HepG2 Attagene cis-factorial RORE reporter, mRNA; actives raise or lower the signal. As to the method: ATG_CIS is a cell-based, multiplexed-readout assay that uses HepG2, a human liver cell line, with measurements taken at 24 hours after chemical dosing in a 24-well plate.ATG_RORE_CIS is one of 52 assay component(s) measured or calculated from the ATG_CIS assay. It is designed to make measurements of mRNA induction, a form of inducible reporter, as detected with fluorescence intensity signals by Reverse transcription polymerase chain reaction (RT-PCR) and Capillary electrophoresis technology.Data from the assay component ATG_RORE_CIS was analyzed into 1 assay endpoint. This assay endpoint, ATG_RORE_CIS, was analyzed with bidirectional fitting relative to DMSO as the negative control and baseline of activity. Using a type of inducible reporter, measures of mRNA for gain or loss-of-signal activity can be used to understand the reporter gene at the transcription factor-level as they relate to the gene RORA and RORB and RORC. Furthermore, this assay endpoint can be referred to as a primary readout, because this assay has produced multiple assay endpoints where this one serves a reporter gene function. To generalize the intended target to other relatable targets, this assay endpoint is annotated to the nuclear receptor intended target family, where the subfamily is orphan.
Human liver HepG2 cells are transiently transfected with multiple reporter transcription units (MRTUs) in 6-well plates using FuGene 6 reagent (Roche; 3 ml FuGene/1 mg DNA). The MRTU constructs are regulated by a cis-regulating element (promoter). […] A major difference between the CIS and TRANS system is that in CIS activities of endogenous TFs are measured, whereas the TRANS assay evaluates changes in activities of exogenous, chimeric NR-Gal4 proteins. […] At the end of 24 hour incubation, total RNA was isolated using TriZol reagent (Invitrogen). The isolated RNA is then reverse-transcribed using oligo(dT) primer and Mo-MLV reverse transcriptase (Invitrogen) with DNAse I (Ambion) treatment for 30 min. The one-tenth of the produced cDNA was amplified by PCR using Taq DNA polymerase (Invitrogen) and two reporter sequence-specific primers. The PCR products were fluorescently labeled by primer extension with 6-arboxyfluorescein (6-FAM) 5'-labeled reporter sequence-specific primer (2 min at 95 C, 20 s at 68 C and 10 min at 72 C) and these products were digested with 5U of HpaI (New England Biolabs) for 2h at 37 C. The fragments were purified using Qiaquick PCR columns (Qiagen), analyzed on an ABI 3130xL genetic analyzer (Applied Biosystems) with peak positions identified by using a set of X-rhodamine (ROX)-labeled MapMarker1000 molecular weight standards (BioVentures). The raw capillary electrophoresis data was processed using Attagraph software (Attagene).
Regarding `Clc1cc(Cl)c(-c2c(Cl)c(Cl)cc(Cl)c2Cl)cc1Cl`, the outcome was inactive.

Turning to `NC(=S)NNC(N)=S`, the molecule was classed as inactive. For `c1ccc(Oc2ccccc2)cc1`, the molecule was classed as inactive.

For `Nc1ccc(NCCO)c([N+](=O)[O-])c1`, the result was inactive. With `CCCCCCCCCCCCN1CCCCCC1=O`, the result was inactive.

In the case of `C1=CC2C3C=CC(C3)C2C1` (stereo not given), the outcome was inactive. With `CC(C)(C)C1=CC(=O)C(C(C)(C)C)=CC1=O`, the call was inactive. Turning to `O=C1OC2(c3ccccc31)c1ccc(O)c(Br)c1Oc1c2ccc(O)c1Br`, the molecule was called inactive. For the molecule `CC[N+](C)(CC)CC`, the call was inactive. For the molecule `COc1ccc(CCO)cc1`, the result was inactive. `COC(CC(C)CCCC(C)(C)O)OC` (stereo not given): the call was inactive.

Turning to `ClC(c1ccccc1)(c1ccccc1)c1ccccc1`, the result was inactive. The same measure, in the same setting: the entry for `CC(C)CCOC(=O)c1ccccc1` is “inactive”. Turning to `O=[N+]([O-])c1ccc(O)cc1C(F)(F)F`, the AC50 was 49 µM (active). As for `CC(=O)O[C@@H]1C[C@@H]2CC[C@@]1(C)C2(C)C`, the molecule was called inactive. Take `CCOC(=O)CCc1ccccc1`: the result was inactive. Consider `N#Cc1cscn1`, for which the call was inactive. `CCCCCCCC(=O)OCCCCCC`: the molecule was called inactive.

Consider `CCCC(=O)OCCc1ccccc1`, for which the call was inactive.

Consider `CCC1(c2ccccc2)C(=O)NCNC1=O`, for which the molecule was called inactive. For the molecule `OCc1cccc(Oc2ccccc2)c1`, the outcome was inactive. `COCCOC(=O)c1ccccc1C(=O)OCCOC`: the molecule was called inactive. Consider `C=Cc1ccc(C)cc1`, for which the molecule was classed as inactive. On to `CC(C)c1ccccc1O`, for which the result was inactive.

With `N#Cc1ccc(CC(=O)c2cccc(C(F)(F)F)c2)cc1`, the result was inactive. Regarding `Cc1cc(S(=O)(=O)O)ccc1N=Nc1c(O)ccc2ccccc12`, the AC50 is 4.16 µM (active). On to `O=c1[nH]c(=O)c2cn[nH]c2[nH]1`, for which the result was inactive. Turning to `CCCC(O)C(O)CO` (stereo not given), the outcome was inactive. The same measure, in the same setting: the entry for `CCC(=O)O[C@@H]1C[C@H]2CC[C@]1(C)C2(C)C` is “inactive”; for `OCCc1ccccc1` it is “inactive”. As to `C=Cc1ccncc1`, the AC50 was 10.2 µM (active). With `Brc1ccc(Br)c(Br)c1`, the molecule was classed as inactive.

Consider `CCCC(=O)C(CC)Sc1ccoc1C` (stereo not given), for which the result was inactive.

With `Cc1c(C2(c3cc(Br)c(O)c(Br)c3C)OS(=O)(=O)c3ccccc32)cc(Br)c(O)c1Br`, the call was inactive.

For `CCCCC(CC)COC(=O)c1ccc(O)cc1` (stereo not given), the outcome was inactive. With `CC1CCC(C(C)C)C(O)C1` (stereo not given), the result was inactive.

Turning to `Oc1c(Cl)cc(Cl)c(Cl)c1Cc1c(O)c(Cl)cc(Cl)c1Cl`, the concentration at half-maximal activity (AC50) is 2.2 µM (active). For `[O-]n1ccccc1=S.[O-]n1ccccc1=S.[Zn+2]`, the molecule was called inactive. For the molecule `CCCCCCOCCOCCO`, the molecule was called inactive. For `COc1ccccc1[N+](=O)[O-]`, the call was inactive.

What is called AC50 is the concentration at which the activity in the assay is half-maximal.
